# Measured values: ChEMBL document CHEMBL3988442, “University of Dundee, Small-Polar-MMV Screening Library” (2021)
# About 13,000 (27%) of roughly 48,000 compounds showed an effect of 50% or more. This is one part of the list.
# System: Wolbachia pipientis
# Experiment: Anti-Wolbachia Cell-Based Screen
# Type: functional
# Parameters: scale not given: in the data most compounds retested in dose-response had high values
# Details: 5 µM
row,Compound,Percent Effect [%]
1,CN1CCN(CCn2cnc3c(F)cccc3c2=O)CC1,0.6334
2,Cl.O=C(Nc1cc(C(F)(F)F)c[nH]c1=O)C1CCCCN1 (stereo not given),99.37
3,CC1CCCN(C(=O)c2nnn(-c3ccc(C(F)(F)F)cc3)n2)C1 (stereo not given),-23.6
4,COc1cc(C(=O)NCC2CCCN(Cc3ccco3)C2)ccn1 (stereo not given),2.476
5,Cc1ccc(OCC(=O)NCC(F)(F)F)nc1,-4.389
6,Cc1cnc(N)nc1NCCSCc1[nH]cnc1C,-14.55
7,CN(C)CC1(O)CCCN(c2nc(-c3ccccc3)no2)CC1 (stereo not given),-0.08727
8,COc1cccc(CC(=O)N2CCN(C)c3ncccc3C2)c1.O=C(O)C(F)(F)F,-8.872
9,CC(C)(C)c1ccn(C2(C(=O)O)CCN(c3nccc(N)n3)CC2)n1,-5.25
10,O=C(NCCN1CCCCC1)c1nc2ccccc2c(=O)[nH]1,8.44
11,CCCn1cnc2c1CN(S(=O)(=O)Cc1ccccc1)[C@H](C(=O)OC)C2,-5.674
12,O=S1(=O)CCC(c2nnc(-c3cnc4onc(C5CCCC5)c4c3)o2)C1 (stereo not given),-3.167
13,Cc1cc(N2CCC3(CCCN(CCO)C3=O)C2)nc(C)c1C#N (stereo not given),111
14,CCCC(=O)NCC(=O)Nc1cc(F)ccc1SCC(F)F,9.844
15,CC(C)(C)c1cn2nc(N3CCCCC3Cn3cncn3)sc2n1 (stereo not given),11.04
16,COCCN1CCC2(CC1)CC(c1cccnc1)CO2.O=C(O)C(F)(F)F (stereo not given),117.3
17,CN(CC1CC1)c1ccc2ccc(C(=O)NC3CCCCC3)cn12,118
18,COCCNC(=O)NC1(c2nc(C)no2)CCCCC1,-1.61
19,Cc1nc2[nH]cnc(NCCN3CCCC3)c-2n1,101.2
20,CCc1noc(C(C)N2CCC(NC(=O)c3ccc(C)s3)CC2)n1 (stereo not given),-3.823
21,CC(=O)N1CCCC2(CN(Cc3ccc(F)cc3)CCO2)C1.O=C(O)C(F)(F)F (stereo not given),-7.517
22,c1cnnc(N2CCCC(NCc3ccc(-n4cccn4)cc3)C2)c1 (stereo not given),-2.089
23,CC1CC2(CCN(C(=O)c3c[nH]cn3)CC2)c2ccccc21 (stereo not given),62.95
24,CCC(CNC(=O)Cc1cc(C)on1)Oc1cccc(F)c1 (stereo not given),6.278

row,Compound,Percent Effect [%]
1,OCCn1cc(CN2CCN(CCOc3ccccc3F)CC2)cn1,2.742
2,CC(NC(=O)NCCCn1cccn1)c1ccc2c(c1)NC(=O)CO2 (stereo not given),-10.21
3,CN(Cc1nc(C(C)(C)C)no1)C1CCS(=O)(=O)C1 (stereo not given),-19.08
4,Cc1csc(CN2C[C@@H]3CN(CC4CCOCC4)CCO[C@@H]3C2)n1,-2.484
5,O=C(c1ccccc1)N1C[C@@H]2CC[C@H](C1)N(C(=O)CN1CCOCC1)C2,-9.595
6,CCCc1nccn1CCn1cnc2ccsc2c1=O,-10.48
7,CC(C)c1nccn1C1CCCN(C(=O)c2cc(C(N)=O)cs2)C1 (stereo not given),117.7
8,Cc1ccn(-c2ccccc2NCc2scnc2C)n1,-9.292
9,Cc1ccc(C(=O)N2CCCCC2c2[nH]ncc2S(C)(=O)=O)s1 (stereo not given),77.94
10,CC(C)NC(=O)NC[C@@]1(COc2cnccn2)C[C@@H](O)[C@@H](O)C1.Cl,-2.608
11,CC(=O)NC1CCN(C(=O)Nc2cccc(C(F)(F)F)c2)CC1,-0.6218
12,Cc1c(Cl)c(C(=O)N2CC(c3cccnc3)C2)nn1C,11
13,Cc1ccccc1CC(C)(C)NC(=O)COc1cccc(C(N)=O)c1,8.164
14,CN1CCN(C(=O)CCn2nnc3ccccc32)CC(C(N)=O)C1 (stereo not given),138.2
15,CN1CC(=O)N(c2cccc(F)c2)CC12CCN(Cc1ccncc1)C2.O=C(O)C(F)(F)F.O=C(O)C(F)(F)F (stereo not given),-24.86
16,COc1ccc(-c2noc(CN3CCOCC3C)n2)cc1OC (stereo not given),-3.831
17,Cc1nn(C)c(C)c1NC(=O)CN1CCCC1c1noc(C(C)C)n1 (stereo not given),-6.278
18,COCc1ccc(CNC(=O)C2=NN(c3ccccc3)C(=O)CN2)cc1,-5.383
19,COc1cccc([C@@H]2N[C@H](c3nccs3)Cc3ccsc32)c1OC,146.2
20,CN1CCC(N2CCC(c3ccccc3C(=O)O)C2)CC1 (stereo not given),13.56
21,CC(C)(C)n1ncc2c1NC(=O)CC2c1ccsc1 (stereo not given),12.08
22,CN(Cc1cccc(F)c1)C1CCN(CCc2ccccn2)CC1,5.619
23,c1cncc(-c2nnc(C3(c4ccc5c(c4)OCO5)CCOCC3)o2)c1,0.6275
24,O=C(NCCCc1ccc(O)cc1)C1(O)Cc2ccccc2C1,-1.893

row,Compound,Percent Effect [%]
1,CN(C)c1cccc(C2CCN(c3ncccn3)CC2)n1,105.5
2,Cc1ccnc(NC(=O)c2cncc(C3CCNCC3)n2)c1,117.9
3,O=C(CNC(=O)c1ccoc1)NCCOc1ccc2c(c1)CCC2,14.09
4,O=C(O)C(F)(F)F.O=C(O)C(F)(F)F.O[C@@H]1CCN(CC2CCOC2)[C@H]1Cc1cccnc1 (stereo not given in full),3.217
5,O=C(c1cncc(N2CCC(O)(CO)CC2)n1)N1CCCC1,-6.183
6,NCc1cn(-c2ccccc2C(=O)NCc2ccccc2Cl)cn1,137.2
7,Cc1cnc(CNC2CCc3nc(C(C)C)nn3C2)cn1 (stereo not given),130.4
8,CC(C)c1ccc(S(=O)(=O)NC2CCN(CC(F)(F)F)C2)cc1 (stereo not given),12.82
9,Cc1cc2c(=O)n(CC(=O)N3CCn4cccc4C3C(C)C)cnc2s1 (stereo not given),139.9
10,O=C(c1ccc2[nH]c(=O)[nH]c2c1)N1CCC(Nc2cccnn2)CC1,102.4
11,Cc1nn(C)c(C)c1S(=O)(=O)NCC1(C(N)=O)CCOCC1,87.99
12,CC(SCC(=O)NCCC#N)c1ccc(Cl)cc1 (stereo not given),5.18
13,Cc1cnc(CN(C)C2CCN(CCc3cnn(C)c3)C2)o1 (stereo not given),-1.466
14,O=C(O)C(F)(F)F.O=S(=O)(C1CC1)N1C[C@@H]2CN(Cc3cccs3)CCO[C@@H]2C1,9.308
15,Cc1nc(CNC(=O)Nc2ccc3c(ccn3CCN(C)C)c2)no1,-28.14
16,O=C(CCn1cccn1)N1C[C@@H]2CC[C@H](C1)N(Cc1ccccn1)C2=O,2.815
17,CC(C)(C)OC(=O)N1CSC[C@@H]1C(=O)NCc1cccc(C#N)c1,-10.68
18,NC(=O)c1cc2c(nc1CCOc1ccc(F)cc1)CCC2,109.9
19,Cc1cc2c(cc1CN1CCCCC1CCn1ccnc1C)OCO2 (stereo not given),17.86
20,CCc1nc(C)c(CNC(=O)CCCN2CCCCC2)s1,-7.179
21,O=C1Nc2ccccc2CN(CC2CCCC2)C12CCNC2 (stereo not given),101.1
22,Cn1c(C(=O)NC2CC2)nc2c1CCN(c1ncccn1)C2,-5.985
